Reference: PubChem BioAssay
Calls of active or inactive are those of the source.

Tests used:
Albumin (Bos taurus) = Albumin (Bos taurus) (UniProt P02769); experiment: compounds binding labelled BSA control protein – biochemical, small-molecule microarray, Alexa647 label, 635/667 nm fluorescence, artefact control for SMM control protein annotation, profiling panel (AID 1118); settings: BSA-A647 binding, fluorescence 635 nm, higher = more signal;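 note: score merges 667 nm emission intensity and signal-to-noise per printed compound spot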
Sequence of Albumin (Bos taurus) (P02769 whole entry, looked up): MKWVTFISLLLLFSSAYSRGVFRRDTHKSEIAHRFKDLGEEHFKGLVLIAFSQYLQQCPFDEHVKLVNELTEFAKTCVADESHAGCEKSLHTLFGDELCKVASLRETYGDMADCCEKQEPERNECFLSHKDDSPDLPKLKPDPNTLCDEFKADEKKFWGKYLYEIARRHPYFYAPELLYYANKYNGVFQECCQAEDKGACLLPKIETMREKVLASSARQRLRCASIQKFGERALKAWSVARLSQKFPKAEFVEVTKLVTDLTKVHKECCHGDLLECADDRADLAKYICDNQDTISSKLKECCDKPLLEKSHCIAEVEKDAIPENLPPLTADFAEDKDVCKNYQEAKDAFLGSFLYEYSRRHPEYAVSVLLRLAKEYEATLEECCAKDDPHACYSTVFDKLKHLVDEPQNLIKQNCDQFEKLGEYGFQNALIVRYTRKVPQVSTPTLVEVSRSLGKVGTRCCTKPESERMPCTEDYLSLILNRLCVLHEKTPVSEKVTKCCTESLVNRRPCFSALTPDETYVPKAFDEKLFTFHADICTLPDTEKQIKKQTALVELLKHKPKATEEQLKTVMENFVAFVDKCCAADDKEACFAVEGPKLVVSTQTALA

[1] = probe aXIP binding to arrayed compounds – biochemical, NeuroSMM set, 635/667 nm fluorescence, primary screen (AID 1119); settings: small-molecule microarray, higher = more signal, called active from +8 up or from −8 down;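 note: probe is the protein aXip251-270 applied at 1 µg/mL to compound-printed slides; binding of probe to printed compounds measured as 667 nm fluorescence plus signal to noise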
[2] = probe aNOTCH3 binding on compound microarray – biochemical, small-molecule microarray, 635/667 nm fluorescence, primary screen (AID 1120); settings: higher = more signal;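 note: probe is a biotin-tagged antibody raised against NOTCH3 rather than NOTCH3 protein; score merges spot fluorescence near 667 nm with spot signal to noise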
[3] = probe aNOTCH2 binding on compound microarray – biochemical, small-molecule microarray, 635/667 nm fluorescence, primary screen (AID 1121); settings: higher = more signal;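 note: score merges feature fluorescence read at 667 nm with its signal to noise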
[4] = target: Carbonic anhydrase 2 (Homo sapiens) (UniProt P00918); experiment: compounds binding carbonic anhydrase 2 – biochemical, small-molecule microarray, Alexa647-labelled CAII, profiling panel (AID 1122); settings: CAII-A647 binding fluorescence, higher = more signal
[5] = COS7 lysate on small-molecule microarray, probe aHis, 635 nm (AID 1123); settings: COS7 cell lysate, fluorescence, higher = more signal;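 note: z-score combines 667nm fluorescence intensity with signal-to-noise per printed compound spot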
[6] = probe aLAP1 signal on lysate-treated microarray – cell lysate, small-molecule microarray, COS7 lysate, primary screen (AID 1124); settings: probe aLAP1, fluorescence, higher = more signal;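 note: lysate comes from COS7 cells expressing LAP1 and is applied at 0.3 µg/mL; score merges spot fluorescence near 667 nm with signal-to-noise over triplicate slides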
Sam68 (KHDRBS1) = experiment: compounds binding KHDRBS1 protein – biochemical, small-molecule microarray, 635 nm fluorescence, primary screen (AID 1125); settings: higher = more signal;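 note: score merges 667 nm channel intensity with signal to noise over triplicate slides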
[7] = system: Chordin-like protein 2 (CHRDL2); experiment: compounds binding chordin-like 2 – biochemical, small-molecule microarray, 635 nm fluorescence, primary screen (AID 1126); settings: fluorescence 635 nm, higher = more signal;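 note: printed compound slides probed with Chrdl2 protein at 4 µg/mL for 1 h at 4 C; score merges 667 nm emission intensity with signal to noise over three replicate slides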
[8] = target: Concanavalin-A (Canavalia ensiformis) (UniProt P02866); experiment: compounds binding concanavalin A lectin – biochemical, small-molecule microarray, Alexa647 label, 635 nm, artefact control for SMM control protein annotation, primary screen (AID 1127); settings: ConA-A647 binding fluorescence, higher = more signal;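 note: z combines 667 nm emission intensity with signal-to-noise across three replicate slides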
Sequence of Concanavalin-A (Canavalia ensiformis) (P02866 whole entry, looked up): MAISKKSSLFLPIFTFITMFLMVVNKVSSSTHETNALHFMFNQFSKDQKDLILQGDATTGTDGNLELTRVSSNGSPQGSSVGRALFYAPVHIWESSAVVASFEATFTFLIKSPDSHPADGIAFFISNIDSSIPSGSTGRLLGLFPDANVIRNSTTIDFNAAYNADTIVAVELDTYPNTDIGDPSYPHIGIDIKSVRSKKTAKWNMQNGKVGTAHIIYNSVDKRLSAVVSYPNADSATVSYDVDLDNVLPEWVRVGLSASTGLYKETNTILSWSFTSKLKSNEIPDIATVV

[9] = compounds binding Alexa647 anti-His antibody – biochemical, small-molecule microarray, 635 nm fluorescence, artefact control for SMM control protein annotation, primary screen (AID 1128); settings: higher = more signal;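 note: score merges feature fluorescence with signal-to-noise for each printed compound spot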
[10] = system: Human papillomavirus type 1a E7 protein (residues 1-88); experiment: HPV1a E7 small-molecule binders, primary screen, biochemical, small-molecule microarray, residues 1-88, 635 nm (AID 1129); settings: small-molecule microarray binding, fluorescence 635 nm; higher = more signal
[11] = target: Focal adhesion kinase 1 (Homo sapiens) (UniProt Q05397); experiment: PTK2 protein binding on printed compound slides – biochemical, small-molecule microarray, 635/667 nm fluorescence, BSA, DTT, primary screen (AID 1130); settings: 635 nm fluorescence, higher = more signal;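 note: composite of spot emission at 667 nm and signal to noise over triplicate slides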
Sequence of Focal adhesion kinase 1 (Homo sapiens) (Q05397 whole entry, looked up): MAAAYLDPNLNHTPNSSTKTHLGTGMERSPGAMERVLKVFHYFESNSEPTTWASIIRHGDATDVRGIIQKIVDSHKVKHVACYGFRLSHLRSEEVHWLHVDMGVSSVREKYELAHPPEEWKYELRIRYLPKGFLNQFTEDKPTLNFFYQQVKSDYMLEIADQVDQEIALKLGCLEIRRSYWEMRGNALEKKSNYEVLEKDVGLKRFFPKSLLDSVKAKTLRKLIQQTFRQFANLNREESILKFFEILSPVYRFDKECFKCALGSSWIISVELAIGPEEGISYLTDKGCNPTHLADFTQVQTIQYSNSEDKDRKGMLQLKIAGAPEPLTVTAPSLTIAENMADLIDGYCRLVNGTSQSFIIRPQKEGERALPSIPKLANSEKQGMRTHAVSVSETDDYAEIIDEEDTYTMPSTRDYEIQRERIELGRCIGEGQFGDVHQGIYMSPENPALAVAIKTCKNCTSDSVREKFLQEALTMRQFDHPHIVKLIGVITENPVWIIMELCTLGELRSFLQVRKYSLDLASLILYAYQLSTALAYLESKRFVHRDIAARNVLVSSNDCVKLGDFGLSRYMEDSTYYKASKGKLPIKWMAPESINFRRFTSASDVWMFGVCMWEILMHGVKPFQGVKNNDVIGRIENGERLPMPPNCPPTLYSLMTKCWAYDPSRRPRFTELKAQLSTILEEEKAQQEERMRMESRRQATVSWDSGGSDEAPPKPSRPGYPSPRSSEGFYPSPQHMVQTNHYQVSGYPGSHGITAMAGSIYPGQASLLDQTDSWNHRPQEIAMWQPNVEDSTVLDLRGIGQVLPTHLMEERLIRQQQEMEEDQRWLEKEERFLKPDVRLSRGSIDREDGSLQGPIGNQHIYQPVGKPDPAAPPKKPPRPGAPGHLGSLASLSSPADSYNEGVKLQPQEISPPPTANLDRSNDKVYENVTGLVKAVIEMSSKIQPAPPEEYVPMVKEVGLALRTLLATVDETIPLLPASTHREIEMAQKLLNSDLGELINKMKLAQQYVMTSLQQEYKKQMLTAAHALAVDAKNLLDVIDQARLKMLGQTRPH

[12] = system: Fibrinogen (Alexa647-labelled); experiment: Alexa647-fibrinogen binding to printed small molecules – biochemical, small-molecule microarray, 635/667 nm fluorescence, artefact control for SMM control-protein annotation, profiling panel (AID 1131); settings: fibrinogen-A647 binding fluorescence, higher = more signal;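 note: z-score merges 667 nm fluorescence with per-spot signal-to-noise over triplicate slides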
[13] = target: Follistatin (Homo sapiens) (UniProt P19883); experiment: FST protein binding to printed compounds – biochemical, small-molecule microarray, 635/667 nm fluorescence, primary screen (AID 1132); settings: 635 nm fluorescence, higher = more signal
Sequence of Follistatin (Homo sapiens) (P19883 whole entry, looked up): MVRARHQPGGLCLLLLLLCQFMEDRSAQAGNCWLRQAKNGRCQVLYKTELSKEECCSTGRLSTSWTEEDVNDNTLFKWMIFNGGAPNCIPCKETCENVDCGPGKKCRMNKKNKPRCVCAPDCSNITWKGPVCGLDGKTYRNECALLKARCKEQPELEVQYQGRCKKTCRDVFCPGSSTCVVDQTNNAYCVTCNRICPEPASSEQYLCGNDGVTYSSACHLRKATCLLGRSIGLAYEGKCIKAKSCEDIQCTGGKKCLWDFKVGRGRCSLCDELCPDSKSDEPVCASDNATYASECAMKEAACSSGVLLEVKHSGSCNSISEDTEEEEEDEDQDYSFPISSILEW

[14] = target: Fibroblast growth factor 2 (Homo sapiens) (UniProt P09038); experiment: basic fibroblast growth factor binding to printed compounds – biochemical, small-molecule microarray, 635/667 nm fluorescence, primary screen (AID 1133); settings: FGF2, fluorescence 635/667, higher = more signal
Sequence of Fibroblast growth factor 2 (Homo sapiens) (P09038 whole entry, looked up): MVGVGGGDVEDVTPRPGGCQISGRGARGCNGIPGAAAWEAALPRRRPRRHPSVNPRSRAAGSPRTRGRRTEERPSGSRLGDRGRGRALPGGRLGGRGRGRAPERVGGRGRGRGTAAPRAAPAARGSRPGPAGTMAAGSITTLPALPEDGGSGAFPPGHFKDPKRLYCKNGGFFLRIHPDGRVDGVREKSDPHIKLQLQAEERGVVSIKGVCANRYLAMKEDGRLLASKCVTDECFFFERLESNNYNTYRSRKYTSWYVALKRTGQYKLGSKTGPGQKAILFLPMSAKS

[15] = JC-1 mitochondrial potential readout, lung cancer cells – cell-based, A549, JC-1 fluorescence, basal, 24 h, 100 nL, profiling panel (AID 1138); settings: higher = more signal;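 note: A549 lung adenocarcinoma cells under basal conditions with no added stimulus; test concentration not given here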
Lefty1 = Lefty1 protein binding to printed compounds – biochemical, small-molecule microarray, 635/667 nm fluorescence, primary screen (AID 1139); settings: fluorescence 635/667, higher = more signal
[16] = system: wheat germ agglutinin (Triticum aestivum), Alexa647-labelled; experiment: Alexa647-WGA lectin binding to printed small molecules – biochemical, small-molecule microarray, 635/667 nm fluorescence, artefact control for SMM control-protein annotation, profiling panel (AID 1140); settings: WGA-A647 binding, 635 nm fluorescence, higher = more signal;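 note: score merges 667 nm feature emission with signal to noise over triplicate slides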
[17] = target: Luciferin 4-monooxygenase (Photinus pyralis) (UniProt P08659); experiment: inhibition of purified Photinus pyralis luciferase – biochemical, luminescence, purified enzyme, 2006 set, primary screen (AID 1141); settings: purified firefly luciferase, SteadyGlo luminescence, 30 min; higher = more signal, called active from +8 up or from −8 down;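 note: cell-free assay with purified firefly luciferase at 100 ng per well in PBS; test concentration not given here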
Sequence of Luciferin 4-monooxygenase (Photinus pyralis) (P08659 whole entry, looked up): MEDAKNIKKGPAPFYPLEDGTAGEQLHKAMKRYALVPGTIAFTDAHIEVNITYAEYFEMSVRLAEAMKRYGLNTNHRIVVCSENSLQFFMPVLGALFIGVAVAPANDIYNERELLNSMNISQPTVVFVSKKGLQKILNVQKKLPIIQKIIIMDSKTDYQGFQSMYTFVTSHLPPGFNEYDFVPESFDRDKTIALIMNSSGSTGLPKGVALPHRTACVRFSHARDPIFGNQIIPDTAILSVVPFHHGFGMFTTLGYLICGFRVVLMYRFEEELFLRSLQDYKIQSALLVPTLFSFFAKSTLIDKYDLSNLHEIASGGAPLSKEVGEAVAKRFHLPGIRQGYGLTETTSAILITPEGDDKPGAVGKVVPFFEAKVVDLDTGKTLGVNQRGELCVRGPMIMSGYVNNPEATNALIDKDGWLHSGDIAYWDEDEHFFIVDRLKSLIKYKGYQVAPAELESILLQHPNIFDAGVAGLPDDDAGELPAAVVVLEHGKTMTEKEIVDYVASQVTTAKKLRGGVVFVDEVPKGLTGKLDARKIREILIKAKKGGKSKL

| SMILES | composite z-score (Albumin (Bos taurus)) | composite Z-score [1] | composite z-score [2] | composite z-score [3] | composite z-score [4] | composite z-score [5] | composite z-score [6] | composite z-score (Sam68 (KHDRBS1)) | composite z-score [7] | composite z-score [8] | composite z-score [9] | composite z-score [10] | composite z-score [11] | composite z-score [12] | composite z-score [13] | composite z-score [14] | z-score [15] | composite z-score (Lefty1) | composite z-score [16] | z-score [17] |
| --- | --- | --- | --- | --- | --- | --- | --- | --- | --- | --- | --- | --- | --- | --- | --- | --- | --- | --- | --- | --- |
| COCCOC(=O)N1C(=O)[C@@]2(c3cc(C#CC4=CCCCC4)ccc31)[C@H](C(=O)N1CCc3cc(OC)c(OC)cc3C1)[C@H]1C(=O)O[C@H](c3ccccc3)[C@H](c3ccccc3)N1[C@@H]2c1ccc(OCCO)cc1 | 0.448 | 0.238 (inactive) | 0.0836 | -0.152 | 0.194 | 1 | 0.378 | 1.29 | 0.69 | 1.14 | 1.2 | 1.14 | 0.756 | 0.868 | 1.15 | 1.16 | -1.21 | 1.1 | 0.118 | -1.09 (inactive) |
| COCCOC(=O)N1C(=O)[C@@]2(c3cc(C#Cc4ccc(OC)cc4)ccc31)[C@H](c1ccccc1OCCO)N1[C@H](c3ccccc3)[C@H](c3ccccc3)OC(=O)[C@H]1[C@@H]2C(=O)N1CCN(c2ncccn2)CC1 | 0.322 | 0.179 (inactive) | -0.0288 | -0.131 | 0.336 | 0.572 | 0.141 | 0.866 | 0.0135 | 0.923 | 2.12 | 1.18 | 0.863 | -0.134 | 0.803 | 0.404 | -1.18 | 0.361 | 0.816 | -1.1 (inactive) |
| CN1C(=O)C2C=CC(C(O)C3CCCCC3)N(Nc3ccc([N+](=O)[O-])cc3[N+](=O)[O-])C2C1=O (stereo not given) | 0.892 | -0.131 (inactive) | 0.23 | 0.0302 | 0.732 | 2.62 | 0.605 | 1.31 | -0.384 | 0.955 | 1.08 | 1.25 | 0.622 | 1.02 | 1.07 | 0.0734 | 1.37 | 0.182 | 0.497 | 0.799 (inactive) |
| C#CCN(CC1=CCCCC1)[C@H](c1ccccc1Br)[C@@H](O)Cc1ccccc1 | 0.306 | -0.356 (inactive) | -0.344 | -0.177 | 0.345 | 0.545 | 0.0773 | 0.516 | -0.882 | -0.679 | 0.646 | -0.0173 | 1.98 | -0.671 | -0.688 | -1.05 | -1.27 | -0.955 | 0.665 | -0.688 (inactive) |
| [N-]=[N+]=NCc1ccccc1[C@@H]1OC(c2ccc(OCCCO)cc2)=N[C@]1(Cc1ccccc1N=[N+]=[N-])C(=O)N1CCOCC1 | 0.809 | 0.105 (inactive) | 0.387 | 0.408 | 0.765 | 2.9 | 0.493 | 1.29 | -0.119 | 1.21 | 2.12 | 1.27 | 0.536 | 0.857 | 1.31 | 1.66 | 1.28 | -0.207 | 1.13 | -1.52 (inactive) |
| COCCOC(=O)N1C(=O)[C@@]2(c3ccccc31)[C@H](c1ccc(O)cc1)N1[C@H](c3ccccc3)[C@H](c3ccccc3)OC(=O)[C@H]1[C@@H]2C(=O)NC[C@H](O)c1ccccc1 | 0.827 | 0.442 (inactive) | 0.0888 | -0.0513 | 0.756 | 1.79 | 0.506 | 1.07 | -1.04 | 0.291 | 2.08 | 1.2 | -0.0504 | 0.068 | 0.532 | -0.104 | -0.767 | 0.282 | 0.0324 | 0.733 (inactive) |
| [N-]=[N+]=Nc1ccccc1C[C@]1(C(N)=O)N=C(c2ccc(OCCCO)cc2)O[C@H]1c1ccccc1 | 0.989 | 0.364 (inactive) | 0.0556 | -0.106 | 0.662 | 2.59 | 0.386 | 0.974 | -1.18 | 0.6 | 2.45 | 1.2 | -0.155 | 1.01 | 0.371 | -0.768 | 0.518 | -0.364 | 1.23 | -1.53 (inactive) |
| COc1ccc([Si](C)(C)[C@H]2[C@H](CCn3cc([C@H](O)c4ccccc4)nn3)O[C@@]3(C(=O)N(Cc4cccc(N5CCOC5=O)c4)c4ccccc43)[C@@H]2C)cc1 | -0.0478 | -0.01 (inactive) | -0.0068 | -0.301 | 0.0191 | 0.178 | -0.49 | 1.07 | 0.528 | 0.958 | 0.0694 | 0.679 | 0.0871 | 0.401 | 1.28 | 0.669 | 0.711 | 0.892 | 0.22 | 0.387 (inactive) |
| O=C1NC(=O)C2C1C=CC(C(O)c1cccc3ccccc13)N2Nc1ccccn1 (stereo not given) | 0.421 | 0.0886 (inactive) | 0.138 | -0.0966 | 0.553 | 0.296 | 0.447 | 0.0488 | 0.394 | 0.506 | 1.97 | 0.158 | 0.132 | -0.207 | 0.169 | 0.11 | 1.55 | -0.34 | 0.0591 | 0.135 (inactive) |
| C=CC[C@@]1(C(=O)NCc2ccccc2)N=C(c2ccc(OCCCO)cc2)O[C@@H]1c1ccccc1N=[N+]=[N-] | 0.98 | -0.108 (inactive) | 0.355 | 0.0186 | 0.712 | 3.18 | 0.736 | 1.3 | -0.623 | 0.906 | 2.41 | 1.24 | 0.649 | 0.993 | 1.28 | 0.281 | 0.444 | 0.11 | 1 | -8.72 (active) |
| CCOC(=O)C[C@H]1[C@H](OC(=O)Cc2ccc3c(c2)OCO3)[C@@H](NC(=O)c2ccc(-c3ccccc3)cc2)c2cc(OCCCO)ccc2N1C(=O)c1ccc2ccccc2n1 | 0.238 | -0.549 (inactive) | -0.112 | -0.182 | 0.0289 | 0.1 | 0.0968 | 0.202 | 0.415 | 0.643 | 0.0542 | 0.242 | 0.179 | 0.368 | 0.46 | -0.0919 | -0.728 | 0.278 | 0.132 | 0.74 (inactive) |
| O=C1O[C@@H](c2ccccc2)[C@@H](c2ccccc2)N2[C@@H](c3ccc(OCCO)cc3)[C@]3(C(=O)Nc4ccccc43)[C@@H](C(=O)NC[C@H](O)c3ccccc3)[C@H]12 | 0.393 | 0.312 (inactive) | 0.0519 | -0.0649 | 0.549 | 1.67 | 0.759 | 0.989 | 0.895 | 0.999 | 0.87 | 0.894 | -0.177 | 0.371 | 1.34 | 0.968 | -0.575 | 0.0849 | 0.638 | -1.46 (inactive) |
| [N-]=[N+]=NCc1ccccc1[C@@H]1OC(c2ccc(OCCCO)cc2)=N[C@]1(CCS(=O)(=O)c1ccccc1)C(=O)NCc1ccccc1 | 0.732 | 0.0035 (inactive) | 0.946 | 0.257 | 0.694 | 1.89 | 1.77 | 1.3 | 0.518 | 1.11 | 1.82 | 1.21 | 0.878 | 0.964 | 1.47 | 1.37 | -0.338 | 1.49 | 1.27 | -0.375 (inactive) |
| C=C(CCCC)C(=O)CC[C@H](OC(=O)c1cccnc1)c1ccccc1OCCO | 0.287 | 1.71 (inactive) | -0.0345 | -0.161 | 0.268 | 0.232 | 0.259 | -0.546 | 0.335 | 0.277 | 0.984 | -0.513 | 0.0467 | -0.633 | 0.537 | 1.32 | 1.08 | 0.785 | 0.14 | -0.288 (inactive) |
| CN1C(=O)C2C=CC(C(O)c3cccs3)N(Nc3ccccc3)C2C1=O (stereo not given) | 0.95 | -0.227 (inactive) | 0.0873 | -0.0856 | 0.831 | 1.87 | -0.0235 | 0.186 | 0.0907 | 0.442 | 0.803 | 1.16 | 0.251 | 0.024 | 0.492 | -0.294 | 0.0177 | 0.249 | 0.508 | -0.0014 (inactive) |
| COCCn1c(C(=O)N2CCCC2)cc2c1C[C@H]1CN(C(=O)c3ccccc3)[C@@](Cc3ccc(F)cc3)(C(=O)OC)[C@@H]21 | 1.02 | 2 (inactive) | 0.309 | 0.11 | 0.827 | 2.96 | 0.406 | 1.32 | -0.364 | 1 | 0.346 | 1.27 | 1.61 | 1.02 | 0.35 | -0.703 | -0.328 | 0.108 | 0.845 | 3.4 (inactive) |
